Common to all, as to assay: NCI-60 one-dose screen, 48 h (100 = growth as untreated, 0 = no growth, -100 = all killed)
One experiment deals with RPMI-8226 leukemia. As to conditions: 10 µM unless noted.
Another experiment concerns OVCAR-8 ovarian. As to conditions: 10 µM unless noted.
For the next experiment, the system named is OVCAR-5 ovarian. As to conditions: 10 µM unless noted.
Another experiment relates to OVCAR-4 ovarian. As to conditions: 10 µM unless noted.
In another experiment the test system is SK-OV-3 ovarian. As to conditions: 10 µM unless noted.
For another experiment, the system named is IGROV1 ovarian. As to conditions: 10 µM unless noted.
The next experiment has as its system OVCAR-3 ovarian. As to conditions: 10 µM unless noted.
The test system of a further experiment is HS 578T breast. As to conditions: 10 µM unless noted.
The next experiment relates to NCI/ADR-RES ovarian. As to conditions: 10 µM unless noted.
For the next experiment, the system named is T-47D breast. As to conditions: 10 µM unless noted.
The subject of another experiment is BT-549 breast. As to conditions: 10 µM unless noted.
For another experiment, the system named is MDA-MB-435 melanoma. As to conditions: 10 µM unless noted.
The next experiment has as its system SW-620 colon. As to conditions: 10 µM unless noted.
In a further experiment the test system is MCF7 breast. As to conditions: 10 µM.
The next experiment has as its system HCT-116 colon. As to conditions: 10 µM unless noted.
In a further experiment the test system is HCC-2998 colon. As to conditions: 10 µM unless noted.
In a further experiment the test system is KM12 colon. As to conditions: 10 µM unless noted.

Structures are written as SMILES. Compounds without any hit were thinned out: in the full panel of roughly 83,000, 20% have a hit.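 Values shown are percent growth following 48 h exposure of cells in 96-well plates to a single concentration of compound; below 10 was considered active.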 A number with no mark means an inactive call. Activity calls are given as the source filed them.

Consider `COc1ccc(-c2cc(=O)c3c(OC)c4ccoc4c(/C=C/C=O)c3o2)cc1`, for which the growth in the experiment with RPMI-8226 leukemia is 0.179% (active); in the experiment on OVCAR-8 ovarian, 28.5%; in the experiment on OVCAR-5 ovarian it was 77.1%; with OVCAR-4 ovarian, 37.2%; with SK-OV-3 ovarian it was 84%; with IGROV1 ovarian it was 72.7%. Further, the growth in the experiment with OVCAR-3 ovarian is 18.3%; with HS 578T breast, 39.2%; in the experiment on NCI/ADR-RES ovarian, 33.5%; in the experiment on T-47D breast, 1.64% (active); in the experiment with BT-549 breast, -22.9% (active); in the experiment with MDA-MB-435 melanoma it was 21.5%. The growth with SW-620 colon was 19.6%; with MCF7 breast, 17.3%; in the experiment on HCT-116 colon, -73% (active); with HCC-2998 colon it was 92.3%; in the experiment with KM12 colon, 80%.

Take `O=C(O)CCC(=O)c1ccc(C2CCCCCC2)cc1`: the growth with RPMI-8226 leukemia was 95.8%; in the experiment with OVCAR-8 ovarian, 102%; in the experiment on OVCAR-5 ovarian, 105%; in the experiment on OVCAR-4 ovarian, 102%; in the experiment on SK-OV-3 ovarian, 103%; in the experiment on IGROV1 ovarian, 101%. Besides, the growth was 105% with OVCAR-3 ovarian; 102% in the experiment on HS 578T breast; 102% in the experiment with NCI/ADR-RES ovarian; 96.2% in the experiment on T-47D breast; 94.9% in the experiment on BT-549 breast; 105% with MDA-MB-435 melanoma. For the same compound, the growth with SW-620 colon is 107%; with MCF7 breast, 96.6%; in the experiment on HCT-116 colon it was 98.5%; in the experiment with HCC-2998 colon, 108%; in the experiment with KM12 colon, 105%.

For `COc1ccc(S(=O)(=O)N(Cc2ccc3c(n2)C=CC(C)(C)O3)C2CCC2)cc1OC`, the growth is -47.2% (active) in the experiment on RPMI-8226 leukemia; 2.69% (active) in the experiment with OVCAR-8 ovarian; 27.2% in the experiment with OVCAR-5 ovarian; -13.8% (active) in the experiment with OVCAR-4 ovarian; -3.43% (active) in the experiment with SK-OV-3 ovarian; -23.9% (active) in the experiment with IGROV1 ovarian. For the same compound, the growth was -26.6% (active) in the experiment on OVCAR-3 ovarian; 12.8% in the experiment on HS 578T breast; 6.95% (active) in the experiment on NCI/ADR-RES ovarian; 0.329% (active) with T-47D breast; -25.2% (active) in the experiment on BT-549 breast; -34.7% (active) in the experiment with MDA-MB-435 melanoma. Also, the growth is 3.81% (active) with SW-620 colon; 2.14% (active) with MCF7 breast; -5.68% (active) in the experiment with HCT-116 colon; -1.63% (active) with HCC-2998 colon; -1.42% (active) in the experiment on KM12 colon.

With `COc1cccc(C(=O)NC(c2ccc(C)cc2)c2cc(Cl)c3cccnc3c2O)c1` (stereo not drawn), the growth in the experiment with RPMI-8226 leukemia is 15.5%; in the experiment with OVCAR-8 ovarian it was 1.23% (active); in the experiment with OVCAR-5 ovarian, 38.6%; in the experiment with OVCAR-4 ovarian, 24.9%; in the experiment with SK-OV-3 ovarian, 16.2%; in the experiment on IGROV1 ovarian it was -5.14% (active). In addition, the growth was 30% in the experiment on OVCAR-3 ovarian; 34.5% in the experiment with HS 578T breast; 6.12% (active) in the experiment on NCI/ADR-RES ovarian; 6.13% (active) with T-47D breast; 12.3% in the experiment with BT-549 breast; 19.4% with MDA-MB-435 melanoma. Moreover, the growth is 14.1% in the experiment on SW-620 colon; 17.9% in the experiment with MCF7 breast; 19.2% in the experiment on HCT-116 colon; 7.35% (active) in the experiment with HCC-2998 colon; 20.7% in the experiment with KM12 colon.

Take `Cc1ccc(S(=O)c2ccc([N+](=O)[O-])c3nonc23)cc1` (stereo not drawn): the growth in the experiment on RPMI-8226 leukemia is 91.3%; in the experiment on OVCAR-8 ovarian, 99.7%; in the experiment on OVCAR-5 ovarian it was 118%; in the experiment on OVCAR-4 ovarian it was 101%; in the experiment with SK-OV-3 ovarian, 112%; in the experiment on IGROV1 ovarian it was 104%. In addition, the growth with OVCAR-3 ovarian is 94.5%; in the experiment on HS 578T breast, 96.5%; with NCI/ADR-RES ovarian, 114%; with T-47D breast it was 59.1%; with BT-549 breast it was 95.4%; in the experiment on MDA-MB-435 melanoma it was 106%. Besides, the growth in the experiment with SW-620 colon is 29%; with MCF7 breast it was 92.9%; in the experiment on HCT-116 colon, 68.9%; in the experiment with HCC-2998 colon, 116%; in the experiment with KM12 colon, 109%.

In the case of `COc1cc(/C=C/C(=O)N2c3ccccc3CC2C)c(OC)c2c1OCO2` (stereo not drawn), the growth was 88.6% in the experiment on RPMI-8226 leukemia; 96.9% with OVCAR-8 ovarian; 87.1% in the experiment on OVCAR-5 ovarian; 96.6% with OVCAR-4 ovarian; 122% with SK-OV-3 ovarian; 105% in the experiment on IGROV1 ovarian. Also, the growth in the experiment on OVCAR-3 ovarian is 103%; in the experiment with HS 578T breast it was 96.2%; in the experiment with NCI/ADR-RES ovarian, 81.5%; in the experiment on T-47D breast, 77.2%; with BT-549 breast, 97.7%; in the experiment with MDA-MB-435 melanoma it was 85.8%. The growth in the experiment on SW-620 colon was 93.8%; in the experiment with MCF7 breast it was 91.6%; with HCT-116 colon it was 97.2%; in the experiment on HCC-2998 colon, 100%; in the experiment with KM12 colon, 93.8%.

Take `Cc1[nH]c2ccccc2c(=O)c1CC=C(Cl)Cl`: the growth in the experiment on RPMI-8226 leukemia was -20.7% (active); in the experiment with OVCAR-8 ovarian it was -84% (active); in the experiment with OVCAR-5 ovarian, 40.1%; with OVCAR-4 ovarian it was -18.6% (active); with SK-OV-3 ovarian, 86.5%; in the experiment with IGROV1 ovarian, 29.4%. Also, the growth is 40.9% in the experiment on OVCAR-3 ovarian; 84.2% with HS 578T breast; 52.4% in the experiment on NCI/ADR-RES ovarian; -26.4% (active) in the experiment on T-47D breast; 135% in the experiment on BT-549 breast; 47.5% with MDA-MB-435 melanoma. The growth with SW-620 colon was 10.5%; in the experiment with MCF7 breast it was -88.7% (active); in the experiment on HCT-116 colon, -65.6% (active); with HCC-2998 colon it was 59.3%; in the experiment with KM12 colon it was 18.2%.

As to `COc1ccc(Nc2cc(C)nc(NCc3ccccc3)n2)cc1`, the growth with RPMI-8226 leukemia is 8.08% (active); with OVCAR-8 ovarian it was 24.1%; in the experiment on OVCAR-5 ovarian, 62%; with OVCAR-4 ovarian, 46.7%; in the experiment on SK-OV-3 ovarian it was 92.5%; in the experiment on IGROV1 ovarian, 37.5%. Moreover, the growth is 6.99% (active) with OVCAR-3 ovarian; 60.5% in the experiment on HS 578T breast; 77.8% with NCI/ADR-RES ovarian; 63% with T-47D breast; 97.6% with BT-549 breast; 18.5% in the experiment with MDA-MB-435 melanoma. Also, the growth is 15% in the experiment on SW-620 colon; 11.1% in the experiment with MCF7 breast; 15.4% in the experiment on HCT-116 colon; 21.2% with HCC-2998 colon; 5.56% (active) in the experiment with KM12 colon.

For `Cc1ccc(F)cc1NC(=O)c1cc(Cl)ccc1Nc1ccccc1`, the growth in the experiment with RPMI-8226 leukemia was 32.2%; in the experiment on OVCAR-8 ovarian it was 27.3%; with OVCAR-5 ovarian it was 70.2%; in the experiment with OVCAR-4 ovarian, 51.6%; in the experiment with SK-OV-3 ovarian, 82.8%; in the experiment on IGROV1 ovarian, 71%. Besides, the growth with OVCAR-3 ovarian was 53.4%; in the experiment on HS 578T breast it was 90.4%; with NCI/ADR-RES ovarian, 40.1%; in the experiment on T-47D breast, 37.1%; in the experiment with BT-549 breast it was 86.2%; in the experiment on MDA-MB-435 melanoma, 59.5%. In addition, the growth in the experiment with SW-620 colon was 57.5%; with MCF7 breast, 29.7%; in the experiment with HCT-116 colon, 30.9%; in the experiment on HCC-2998 colon it was 28.2%; with KM12 colon it was 37.1%.

These data come from PubChem BioAssay (NCI).
